Screens (PubChem BioAssay)
HT1080 IDH1KD tx – HT-1080 IDH1 knockdown cell toxicity (counter line); HT-1080 IDH1 knockdown viability, ATP luminescence, 48 h; Potency, µM (highest dose often 46.1 µM), for inactives: at the highest dose activity, negative = toxicity, actives largely listed as cytotoxic; 2% of 360,000 active; AID 686971;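 also: 0% = DMSO wells and -100% = cell-free medium wells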
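Cytotoxicity counter-line: IDH1KD HT-1080, 48 h, CellTiter-Glo. Curves classed by r2, magnitude and activity.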
TDP1 cell CPT – DT40-hTDP1 cell growth loss with CPT; chicken DT40 Tdp1-/-;hTDP1 cells + 20 nM CPT, ATP luminescence, 48 h; Potency, µM (top dose mostly 46.2 µM), for the others: at the top dose activity change, negative = growth inhibition, actives largely listed as inhibitors; 12% of 420,000 active; also: nearly all actives have a fitted effect of over 55% in size
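Chicken DT40 Tdp1-/- cells stably complemented with human TDP1 were seeded at 400 cells/well in medium containing 20 nM camptothecin, exposed to pin-transferred compounds, and grown at 37 °C for at least 48 hr. Viability was read as ATP luminescence.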
HT1080NT lethal – kills 2HG-producing HT-1080-NT fibrosarcoma cells; HT-1080-NT fibrosarcoma viability, CellTiter-Glo ATP luminescence, 48 h; Potency, µM (titrated, usually from 46.1 µM), inactives show at the top dose activity, negative = less viability, most hits filed as cytotoxic; 1.6% of 360,000 active; AID 686970;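 also: NT is the 2HG producing partner of a matched IDH1 knockdown line; 0% = DMSO-treated cells and -100% = media-only wells without cells; nearly all actives have a fitted effect of over 55% in size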
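Viability by CellTiter-Glo luminescence after 48 h compound exposure at 37C of HT-1080-NT cells (750/well, RPMI, 5% FBS). % activity scaled between DMSO wells and medium-only wells, then curve-fitted and categorized by curve class.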
TDP1 cell noCPT – qHTS for Inhibitors of human tyrosyl-DNA phosphodiesterase 1 (TDP1): qHTS in cells in absence of CPT. AID 686978, 2013. DT40 Tdp1-/- hTDP1 cells, no CPT, ATP luminescence, 48 h. Potency, µM (series often up to 46.2 µM), without a hit: at the top dose activity change, negative = growth inhibition, usual class: inhibitors. 15% of 420,000 active; also: nearly all actives have a fitted effect of over 55% in size
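Luminescent ATP content (CellTiter-Glo) served as the growth readout. Knockout chicken DT40 cells expressing human TDP1 were exposed to compounds without camptothecin for a minimum 48 hr at 37 °C.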
KB-3-1 tox – KB-3-1 parental cell cytotoxicity. KB-3-1 viability, CellTiter-Glo ATP luminescence, 72 h. Potency, µM (top dose mostly 46.1 µM), most hits filed as cytotoxic. 1.4% of 400,000 active. AID 1347075; also: nearly all actives have a fitted effect of over 60% in size
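Multi-concentration cytotoxicity screen in KB-3-1 cells grown in DMEM lacking phenol red with 10% FBS. After 72 h at 37 °C with compound, ATP-dependent luminescence was recorded.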
KB-V1 cytotox – kills drug-selected multidrug resistant KB-V1 cells. KB-V1 MDR cells viability, CellTiter-Glo, 72 h. Potency, µM (highest dose often 46.1 µM), actives largely listed as cytotoxic. 3.4% of 400,000 active. AID 1347076; also: nearly all actives have a fitted effect of over 60% in size
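Luminescent ATP read-out (CellTiter-Glo, 10 min) measures survival of drug-selected KB-V1 MDR cells after 72 h, 37 degrees C compound exposure. Medium: phenol-red-free DMEM, 10% FBS. Values from fitted concentration-response curves.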
An asterisk follows results filed as active; [ ] = another dose, or the depositor's remark. In the library only some 19% were active in any assay of this set; here they are far more common. Calls follow the shape of the dose curve; as a rule, active = well fitted curve in the direction sought with a large enough effect; inconclusive = small, poorly fitted or top-dose-only effect, or another doubt; inactive = no such curve, though single readings can be large; an effect the other way counts as inactive or inconclusive. Unless noted, % is scaled to controls: 0 for no effect and ±100 for the full control effect; potency is read from the fitted curve at half-maximal effect.

What do the screens show for `Cc1cccc(C(=O)Nc2ccc(C(=O)OCc3cc(=O)n4c5c(sc4n3)CCCC5)cc2)c1`?
TDP1 cell CPT: -15%; TDP1 cell noCPT: -26%

What do the screens show for `Cc1ccc(C(=O)NCC(C)NC(=O)c2ccc(C)c(C)c2)cc1C` (stereo not drawn)?
HT1080 IDH1KD tx: -12%; TDP1 cell CPT: inconclusive; HT1080NT lethal: -8%; TDP1 cell noCPT: 26µM*; KB-3-1 tox: inactive; KB-V1 cytotox: inactive

What do the screens show for `COC(=O)[C@]12CCCCC=C1N(Cc1ccccc1)C(=O)[C@H](CC(=O)N1CCCC1)C2`?
HT1080 IDH1KD tx: 5%; TDP1 cell CPT: inconclusive; HT1080NT lethal: 15%; TDP1 cell noCPT: inconclusive; KB-3-1 tox: inactive; KB-V1 cytotox: inactive

How did COc1ccc(Cl)cc1N(CC(=O)N/N=C/c1ccc(OC(C)C)cc1)S(=O)(=O)c1ccc(C)c([N+](=O)[O-])c1 do in these assays?
HT1080 IDH1KD tx: 15%; TDP1 cell CPT: -16%; HT1080NT lethal: 9%; TDP1 cell noCPT: -19%; KB-3-1 tox: inactive; KB-V1 cytotox: inactive

How did C/C(Cl)=C/Cn1c(=O)c2c(nc(Br)n2Cc2ccccc2)n(C)c1=O do in these assays?
HT1080 IDH1KD tx: -2%; TDP1 cell CPT: inconclusive; HT1080NT lethal: 3%; TDP1 cell noCPT: 21µM*; KB-3-1 tox: inactive; KB-V1 cytotox: inactive

Results for CCC(c1nnnn1Cc1ccco1)N(Cc1ccccc1OC)Cc1cc2cc(C)ccc2[nH]c1=O (stereo not drawn) ?
HT1080 IDH1KD tx: -6%[9.24 µM]; TDP1 cell CPT: inconclusive; HT1080NT lethal: inconclusive; TDP1 cell noCPT: 23µM*; KB-3-1 tox: inactive; KB-V1 cytotox: 13µM*

Results for CCOC(=O)c1c(C)[nH]c(CCC(=O)Nc2cc(Cl)ccc2OC)c1C ?
TDP1 cell CPT: 18µM*; TDP1 cell noCPT: 21µM*

What do the screens show for `CCCCC1CCC(C(=O)N2CC(=O)Nc3ccc(C)cc3C2c2ccc(F)cc2)CC1` (stereo not drawn)?
TDP1 cell CPT: 9.2µM*; TDP1 cell noCPT: inconclusive; KB-3-1 tox: inactive; KB-V1 cytotox: inconclusive

Results for CCCCc1nn2c(=O)cc(COC(=O)c3ccc(NC(=O)C(CC)CC)cc3)nc2s1 ?
TDP1 cell CPT: -17%; TDP1 cell noCPT: -14%

What do the screens show for `Cc1cc(C)cc(NC(=O)Cn2nnc(C(=O)NCc3ccc(F)cc3)c2N)c1`?
HT1080 IDH1KD tx: -4%; TDP1 cell CPT: 21µM*; HT1080NT lethal: -4%; TDP1 cell noCPT: inconclusive; KB-3-1 tox: inactive; KB-V1 cytotox: inactive

What do the screens show for `CCOC(=O)c1c(C)oc2ccc(NS(=O)(=O)c3ccc4c5c(cccc35)C(=O)N4)cc12`?
HT1080 IDH1KD tx: inconclusive; TDP1 cell CPT: inconclusive; HT1080NT lethal: inconclusive; TDP1 cell noCPT: inconclusive; KB-3-1 tox: inconclusive; KB-V1 cytotox: inactive

How did Clc1ccc(OCCN2CCCCC2)cc1Cl do in these assays?
HT1080 IDH1KD tx: -1%; TDP1 cell CPT: -21%; HT1080NT lethal: -2%; TDP1 cell noCPT: inconclusive; KB-3-1 tox: inactive; KB-V1 cytotox: inactive

Results for O=[N+]([O-])c1cc(/C=N/n2c(-c3ccncc3)n[nH]c2=S)ccc1Cl ?
HT1080 IDH1KD tx: -14%; TDP1 cell CPT: -9%; HT1080NT lethal: -9%; TDP1 cell noCPT: -22%; KB-3-1 tox: inactive; KB-V1 cytotox: inactive

What do the screens show for `S=C(Nc1ccc(Cl)cc1)c1nc2ccccc2[nH]1`?
HT1080 IDH1KD tx: inconclusive; TDP1 cell CPT: inconclusive; HT1080NT lethal: inconclusive; TDP1 cell noCPT: inconclusive; KB-3-1 tox: inconclusive; KB-V1 cytotox: 5.2µM*

How did CC1(C(=O)NS(=O)(=O)c2ccccc2C(F)(F)F)CCN1C(=O)CCC1CCCC1 (stereo not drawn) do in these assays?
HT1080 IDH1KD tx: 8%; TDP1 cell CPT: 0%; HT1080NT lethal: -1%; TDP1 cell noCPT: 1%; KB-3-1 tox: inactive; KB-V1 cytotox: inactive
